Screening data (PubChem BioAssay)
The sample as a whole holds a higher share of hits than the screen did.
Pf Dd2 inh: qHTS Primary assay for Inhibitors of Plasmodium falciparum Dd2 growth in vitro. P. falciparum Dd2 growth, SYBR Green, 72 h. Potency, µM (top dose mostly 28.9 µM), inactives show at the highest dose activity, negative = inhibition, most hits filed as inhibitors. 120,000 compounds, 4.3% hits; active = well fitted inhibition curve with a large enough effect;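 note: plate controls were DMSO vehicle for no effect and reference drug for full effect; nearly all actives have a fitted effect of over 65% in size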
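Readout: SYBR Green fluorescence, 485 nm excitation, 535 nm emission, after ~16 h lysis at 37C. Before that, Dd2-infected red cells (2.5% hematocrit) grew 72 h with compound, 29 uM top final concentration.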
* marks the source's active call; other numbers are inactive results; [ ] = dose if it differs, or a comment. Potency is the fitted concentration of half-maximal effect.

Results for Cc1ccccc1NC(=O)N1c2ccccc2CC1c1noc(C2CCOCC2)n1 (centres undefined) ?
Pf Dd2 inh: inactive

How did COCCN1Cc2ccc(Nc3ccc(OC)cc3)nc2C(C)(C(=O)NCC2CC2)C1 (centres undefined) do in these assays?
Pf Dd2 inh: inactive

What do the screens show for `COc1ccc(OC)c(CNC(=O)c2c(C)sc3ccn(C)c(=O)c23)c1`?
Pf Dd2 inh: inactive

Results for Cc1ccc(C(=O)N2CCNC(=O)C2Cc2ccccc2)c(F)c1 (centres undefined) ?
Pf Dd2 inh: 6.1%

How did O=C(c1cccnc1)N1CCCC2(C1)C(=NC1CCCC1)NC(=O)N2c1cc(F)cc(F)c1 (centres undefined) do in these assays?
Pf Dd2 inh: -17.3%

How did COc1ccc(CN2CCCC(c3nn(-c4ccccc4)c(=O)[nH]3)C2)cc1 (centres undefined) do in these assays?
Pf Dd2 inh: -16.6%

What do the screens show for `NS(=O)(=O)CCCC(=O)N1CCC(c2ncc[nH]2)CC1`?
Pf Dd2 inh: -16.2%

How did COCCN1CCCN(C(=O)c2cc(C)ccc2C)c2ccccc21 do in these assays?
Pf Dd2 inh: 10µM*

How did O=C(O)C[C@@H]1CCN(C(=O)c2ccco2)C[C@@H]1CCN1CCN(c2ccc(F)cc2)CC1 do in these assays?
Pf Dd2 inh: 6.5%

Results for COc1ccc(CN2Cc3cc(NC(=O)c4c(F)cccc4F)ccc3OCC2=O)c(OC)c1 ?
Pf Dd2 inh: inactive

What do the screens show for `CCNC(=O)c1cc(NC(=O)CC)cc2nc(C)ccc12`?
Pf Dd2 inh: -16.2%

Results for CC(C)NC(=O)C[C@@H]1CCNC[C@@H]1Cc1cc(-c2ccccc2)on1 ?
Pf Dd2 inh: inactive

Results for CCc1noc(-c2cn(C3CCN(C(=O)c4ccc(OC)cc4)CC3)nn2)n1 ?
Pf Dd2 inh: inactive

What do the screens show for `CN(C(=O)Nc1ccccc1)C1CCCc2ccccc21` (centres undefined)?
Pf Dd2 inh: 15.8µM*

Results for CC1CCCN(C(=O)c2cc3ccc4cccnc4c3[nH]2)C1 (centres undefined) ?
Pf Dd2 inh: -13.1%

What do the screens show for `O=C(NC1CCCCC1)N1CCC(c2noc(-c3cnccn3)n2)C1` (centres undefined)?
Pf Dd2 inh: 0.7%[5.79 µM]

What do the screens show for `Cc1ccc(-c2nnc(C3CN(C(=O)c4cccnc4C)CC34CCOCC4)o2)cc1` (centres undefined)?
Pf Dd2 inh: -13.8%

How did CCN1CCC(CCNC(=O)C2CCCN(Cc3ccncc3)CCC(=O)NCC2)CC1 (centres undefined) do in these assays?
Pf Dd2 inh: 29.0%

What do the screens show for `O=[N+]([O-])c1cccc(-c2ncc[nH]2)c1`?
Pf Dd2 inh: -12.4%[76.6 µM]

How did COc1cccc([C@@H]2CCN(Cc3[nH]c4ccccc4c3C)C[C@H]2O)c1 do in these assays?
Pf Dd2 inh: 0.891µM*

What do the screens show for `COc1cccc(CC(=O)N2CCN(C(=O)c3nnn4c3COC(c3ccc(Cl)cc3)C4)CC2)c1` (centres undefined)?
Pf Dd2 inh: -21.6%

How did Cc1cc(Nc2cccc(C(F)(F)F)c2)nc2ccc(NC(=O)c3ccc(N(C)C)cc3)cc12 do in these assays?
Pf Dd2 inh: 2.82µM*

How did CN(Cc1ccccc1)Cc1nnc(C(=O)N2CCC[C@@H]2c2ccc(Br)cc2)n1Cc1ccccc1 do in these assays?
Pf Dd2 inh: inactive

How did c1cncc(-c2cc(-c3cccc4cc[nH]c34)cn3cncc23)c1 do in these assays?
Pf Dd2 inh: 10µM*

What do the screens show for `N#Cc1cccnc1N1CC[C@@H](N2CCC(O)CC2)[C@H](O)C1`?
Pf Dd2 inh: -3.8%

How did COCCN1Cc2[nH]nc(-c3ccsc3)c2CC1=O do in these assays?
Pf Dd2 inh: 1.4%[44.1 µM]

How did Cc1ccc(C)c(CNC(=O)C2(c3ccc(NS(C)(=O)=O)cc3)CCCCC2)c1 do in these assays?
Pf Dd2 inh: -2.2%

How did CCN1c2cc(C(=O)NCc3cccc(Br)c3)ccc2C(=O)N2CCCCC21 (centres undefined) do in these assays?
Pf Dd2 inh: -4.5%

How did COc1cccc(C(=O)Nc2nc3ccc(S(=O)(=O)N4CCCC4)cc3s2)c1 do in these assays?
Pf Dd2 inh: -15.3%

Results for Cc1ccc(CN2C(=O)c3ccccc3Sc3ccc(C(=O)NCCCN4CCOCC4)cc32)cc1 ?
Pf Dd2 inh: inactive

How did O=C(Nc1ccc2[nH]ccc2c1)c1cnc2c(c1)N([S+](=O)([O-])c1cccnc1)CCC2 do in these assays?
Pf Dd2 inh: inactive

Results for COc1cc(OC)cc(C(=O)N2CCC(n3cc(-c4nc(C)no4)nn3)C2)c1 (centres undefined) ?
Pf Dd2 inh: inactive

Results for COc1ccc(C(=O)NC2CCN(c3cc(-c4ccccc4)[nH]n3)C2)c(OC)c1 (centres undefined) ?
Pf Dd2 inh: 4.47µM*

What do the screens show for `O[C@@H]1C[C@@H](c2nc(-c3ccc(OC(F)(F)F)cc3)no2)N(C2CCOCC2)C1`?
Pf Dd2 inh: inactive

What do the screens show for `COc1cc(Cl)c(C)cc1NC(=O)CN1C(=O)C(c2ccccc2)=NC12CCCC2`?
Pf Dd2 inh: 11.2µM*

Results for COCc1cccc(-c2ccc3c(n2)c(=O)ncn3Cc2ccccc2)c1 ?
Pf Dd2 inh: inactive

How did Cn1nccc1C(=O)N1CCC2(CCCCO2)CC1 do in these assays?
Pf Dd2 inh: 22.1%

Results for Cc1cnc(C2CCN(S(C)(=O)=O)C2)n1C(C)C (centres undefined) ?
Pf Dd2 inh: -0.8%

Results for CCCn1cc2c3c(cccc31)CN(C(=O)c1ccc(OC)cc1)CC2 ?
Pf Dd2 inh: inactive

What do the screens show for `COc1ccc(C(CNC(=O)c2ccc(F)cc2)N2CCCC2)cc1` (centres undefined)?
Pf Dd2 inh: -3.7%

Results for COc1ccc(-c2nn3c(=O)cc(CN4CCN(S(=O)(=O)c5ccc(C)cc5)CC4)nc3s2)cc1 ?
Pf Dd2 inh: 11.2µM*

How did O=S(=O)(c1ccc(F)cc1)N1CCC(n2cnnc2C2CC2)CC1 do in these assays?
Pf Dd2 inh: inactive

Results for COc1ccc(-c2ccnc(-c3nnc(C)n3C(C)C)c2)cc1OC ?
Pf Dd2 inh: -7.9%[44.1 µM]

How did COc1ccc(-n2c(C)nnc2SCc2nc(-c3ccc(OC)c(OC)c3)no2)cc1 do in these assays?
Pf Dd2 inh: -2.7%

Results for CCOCCCN(Cc1ccco1)C(=O)c1cc2c(=O)[nH]c3ccc(C)cc3c2s1 ?
Pf Dd2 inh: 10µM*

What do the screens show for `Cc1nn(-c2ccc(C(C)C)cc2)c(C)c1[C@@H]1C=C[C@@H](NCc2cccc(Cl)c2)C1`?
Pf Dd2 inh: -14.6%[44.1 µM]

How did CN(CC1CCOC1)C(=O)Cc1ccccc1 (centres undefined) do in these assays?
Pf Dd2 inh: inactive[5.79 µM]

Results for COc1ccccc1NC1CN(C(=O)OC(C)(C)C)C1 ?
Pf Dd2 inh: -4.2%[44.1 µM]

Results for Cc1ccc(-c2ccc3nnc(CNC(=O)c4cnccn4)n3n2)cc1 ?
Pf Dd2 inh: 0.7%

What do the screens show for `COc1cccc(S(=O)(=O)NCC(=O)N2CCCCCNC(=O)CC2c2ccccc2)c1` (centres undefined)?
Pf Dd2 inh: inactive

How did COCCNC(=O)C(=O)Nc1ccc2nc3n(c(=O)c2c1)CCCCC3 do in these assays?
Pf Dd2 inh: -16.7%

How did CCc1ccccc1NC(=O)Nc1cccc(-c2ccc(N3CCOCC3)nn2)c1 do in these assays?
Pf Dd2 inh: -23.8%
